In paper PMC10668032, “Altered binding affinity of SIX1-Q177R correlates with enhanced WNT5A and WNT pathway effector expression in Wilms tumor”:
Whole data set: some 33,000 sequences, median “e-score” near -0.05, cut for the highest 2% near 0.38. The list comes from a sample in which the highest values are over-represented; it also holds similar and randomly drawn sequences.

Target: T1, SIX1-Q177R homeodomain (human, UniProt Q15475 108-198, Q177R)
T1 sequence: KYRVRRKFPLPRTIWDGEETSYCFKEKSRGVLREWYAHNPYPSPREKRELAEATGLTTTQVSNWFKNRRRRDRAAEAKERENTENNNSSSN
Test: universal protein binding microarray; Universal all-10-mer PBM (8x60K, AMADID 030236), 300 nM GST-tagged protein, Alexa Fluor 488 anti-GST; buffer, salt, pH and temperature not stated (as in Berger); high values mean tight binding
Settings: protein: ivt; tags: N-terminal GST; dsDNA, one strand shown
In short: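 Homeodomains carrying a GST tag were produced by in vitro transcription/translation, then quantified by anti-GST western blot against a recombinant GST standard curve. Duplicate applications at 300 nM final concentration were made to universal 'all 10-mer' protein binding microarrays in 8×60K format. The Universal PBM Analysis Suite was used to express binding as 8-mer E-scores.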

Sequence | binding signal [E-score]
CGTGTACA | 0.427 ± 0.00703
CTCCGTTC | 0.182 ± 0.0356
AGGTGCTC | 0.158 ± 0.0126
CACCAGCC | 0.239 ± 0.0131
AGTGTAGC | 0.3944 ± 0.000672
AGTGTATG | 0.36 ± 0.013
GGGAACAC | 0.368 ± 0.0116
CGAAGTAC | 0.174 ± 0.00912
CACGCTCG | 0.242 ± 0.0063
TCAATACA | 0.212 ± 0.0334
CGTGTAGC | 0.416 ± 0.0198
CACGGCTG | 0.201 ± 0.0155
ACTATATC | 0.178 ± 0.0197
AGATGGTG | 0.2726 ± 0.000212
CAGTGTGA | 0.306 ± 0.0246
ATACCGGG | 0.213 ± 0.0219
CACCAGCA | 0.341 ± 0.0362
CCGGGTTA | 0.2 ± 0.024
CCCTCTAC | 0.205 ± 0.0116
GTATCCCA | 0.252 ± 0.00467
ACTCCAAG | 0.2 ± 0.00662
CTGGTGTA | 0.4837 ± 0.00053

Sequence | binding signal [E-score]
CACACCGA | 0.405 ± 0.0194
ATGGTGTA | 0.4792 ± 0.00274
AAGGTGGT | 0.151 ± 0.00564
ACACTCGC | 0.385 ± 0.0258
CATCCGGG | 0.156 ± 0.00322
CACCTCGA | 0.217 ± 0.0155
CCCGAACA | 0.1699 ± 0.00103
CGAATCCG | 0.166 ± 0.0303
GACACAAA | 0.224 ± 0.11
ACCCTTTC | 0.194 ± 0.0513
AGGGTCGG | 0.172 ± 0.00622
CTTAGGGA | 0.151 ± 0.0622
GCAGTGTA | 0.415 ± 0.0107
AAAGGGTG | 0.317 ± 0.00321
ATGGAGTC | 0.232 ± 0.0246
ACAGGGTG | 0.222 ± 0.00416
ACCCCGCC | 0.271 ± 0.018
GAAGGGTA | 0.169 ± 0.0222
GTTAAGGA | 0.163 ± 0.00211
GTAAACAC | 0.375 ± 0.00722
CCCCCCTC | 0.163 ± 0.0311
GACACGGC | 0.427 ± 0.0135

Sequence | binding signal [E-score]
ACACTTAA | 0.316 ± 0.0276
AAGGGTAT | 0.262 ± 0.0281
ATACACCC | 0.46 ± 0.00688
ACCCGCCG | 0.258 ± 0.00942
GGGCACAC | 0.284 ± 0.0218
ACGCTGGG | 0.154 ± 0.0213
CCCGCCCG | 0.233 ± 0.0272
GCTAACAC | 0.417 ± 0.0145
GTTACACA | 0.267 ± 0.0166
AACACGGC | 0.35 ± 0.00429
CTGACGCC | 0.185 ± 0.012
ACACTGTC | 0.336 ± 0.0232
AACCCCGG | 0.2652 ± 0.00233
CACCATCC | 0.252 ± 0.00467
AAACACTA | 0.298 ± 0.0405
ACCGAACA | 0.196 ± 0.0386
GGTGTCAC | 0.4915 ± 0.00356
CACCCTCA | 0.264 ± 0.0103
ACACACCG | 0.428 ± 0.0122
ATTAACAC | 0.416 ± 0.0363
CGGGTGCA | 0.238 ± 0.0106
ACCCCACT | 0.207 ± 0.00426

Sequence | binding signal [E-score]
GTATCGAA | 0.199 ± 0.0103
ACACCGTC | 0.4594 ± 0.0011
ACCTGTAT | 0.17 ± 0.00632
CACCCTAG | 0.3472 ± 0.00144
CGACTCCC | 0.263 ± 0.056
GCGCGACA | 0.155 ± 0.0207
CACCACTG | 0.342 ± 0.00325
CACTTAGG | 0.229 ± 0.00363
TGTGTCAA | 0.303 ± 0.0203
CCGGGGTA | 0.284 ± 0.00939
AATCTGGT | 0.159 ± 0.0527
ACTACACG | 0.4206 ± 0.00315
AATGGACA | 0.174 ± 0.00513
CTCCACAC | 0.251 ± 0.0305
ATACACTA | 0.364 ± 0.0337
CCCCGACG | 0.162 ± 0.0371
CCGTACAC | 0.418 ± 0.00993
CAGCGGGG | 0.194 ± 0.00852
GTCGGATA | 0.292 ± 0.00296
TGGACACA | 0.252 ± 0.0644
AACACTAA | 0.336 ± 0.0111
CACCCGTG | 0.3705 ± 0.00306

Sequence | binding signal [E-score]
CACCGGCG | 0.244 ± 0.0186
GACACCTA | 0.463 ± 0.00697
AGTGTAAA | 0.402 ± 0.0464
CCCCATGC | 0.201 ± 0.0118
TACACATA | 0.209 ± 0.0376
ACCCGCTC | 0.227 ± 0.00437
ACCATCAG | 0.181 ± 0.0146
AGGGGGTC | 0.271 ± 0.0446
GGGGTGAA | 0.154 ± 0.0542
GCACACTA | 0.2
ACCCGGTG | 0.3599 ± 0.0016
GACACGTC | 0.381 ± 0.00585
GGGTTCAC | 0.184 ± 0.0552
AGTGTAGG | 0.411 ± 0.00742
ACCCCACC | 0.327 ± 0.05
GTGTTGCA | 0.3853 ± 0.00118
GGGTGCAC | 0.28 ± 0.022
ACTGGTGC | 0.297 ± 0.00607
GACTCCTC | 0.166 ± 0.0214
ACACATAA | 0.18 ± 0.0275
CACCTATA | 0.301 ± 0.00719
GTATCGGA | 0.2544 ± 0.00158
